According to ChEMBL document CHEMBL1157539, “Thousands of chemical starting points for antimalarial lead identification” (Nature, 2010):

The compounds below were run on HepG2 (assay: GSK_TCMDC: Percent inhibition of human HepG2 cell line. Test compounds present at 10uM.).
Format: functional
Compound `CC(C)C[C@H](NC(=O)c1ccc(OCCN2CCOCC2)cc1)C(=O)N[C@H](/C=N/N(C)C(=O)c1ccccc1)CCc1ccccc1` has an Inhibition of 8%. For `O=C(C=Cc1ccc(Cl)c(Cl)c1)NC1CCN(CCc2ccccc2)CC1.O=C(O)C(F)(F)F`, the Inhibition was 6%. `O=C(O)C[C@H](NC(=O)CCCNC(=O)c1cccc(-c2ccc(Cl)c(Cl)c2)c1)C(=O)O` was tested, and the Inhibition was 5%. `COc1ccccc1-c1ccc2nnc(SCC(=O)Nc3ccc4c(c3)OCCO4)n2n1` showed an Inhibition of 9%. Work on `COc1ccc(NC(=O)[C@H](CC(C)C)Nc2cc(C)nc(NCc3cccc(C)c3)n2)cc1.O=C(O)C(F)(F)F` yielded an Inhibition of 24%. `CC(C)CNCc1ccc(-c2ccc(CN(C(=O)NCCc3ccccc3)C3CCN(Cc4ccccc4)CC3)cc2)cc1.O=C(O)C(F)(F)F` was tested, and the Inhibition was 37%. With `Cl.c1ccc(Cn2nnnc2-c2cccc(Nc3ccnc4cc(-c5nccs5)ccc34)c2)cc1` the Inhibition was 51%. With `O=C(O)C(F)(F)F.c1cc(CN2CCCCC2)cc(-c2csc(-c3nc4ccccc4[nH]3)c2)c1` the Inhibition was 26%. With `NC(=O)c1cccc(CNC(=O)NC[C@H]2CN(Cc3ccc(Cl)c(Cl)c3)CCO2)c1` the Inhibition was 0%. With `CCN(CC)c1ccccc1CNC(=O)c1cc(Cl)c(N)cc1OC` the Inhibition was 6%. Work on `CCn1cc2c3c(cc(C(=O)N[C@@H](Cc4ccccc4)[C@H](O)CNC4CCOCC4)cc31)N(C)S(=O)(=O)CC2` yielded an Inhibition of 0%. For `COc1ccc2nccc([C@@H](O)CN3CCC(NS(=O)(=O)c4cc(Br)c(Br)s4)CC3)c2c1`, the Inhibition was 14%. `Cc1cccc2nc(-c3ccc(-c4cccc(CNCCCNS(C)(=O)=O)c4)s3)[nH]c12.O=C(O)C(F)(F)F` showed an Inhibition of 20%.
